Fam108B counter – blocks mouse Fam108B hydrolase in RBBP9 counter-screen; actives 0.33% (n = 300,000); inhibition, % at 9.51 µM; AID 1947; recombinant Fam108B, FP-Rh probe fluorescence polarization;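 active means inhibition above the screen mean inhibition plus 3 SD, computed separately per campaign, cut at about 18% in these data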;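 further: inhibitors lower polarization as less probe binds the enzyme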
LYPLA2 inh – blocks human lysophospholipase 2, a PME1 counter-screen | recombinant LYPLA2, FP-Rh probe fluorescence polarization | actives 0.38% (n = 320,000) | inhibition, % at 5.9 µM | O95372 | AID 2177;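 active means inhibition above the screen-wide mean plus 3 SD, limit set per campaign, cut at about 26% in these data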
Target sequence (O95372 whole entry, looked up): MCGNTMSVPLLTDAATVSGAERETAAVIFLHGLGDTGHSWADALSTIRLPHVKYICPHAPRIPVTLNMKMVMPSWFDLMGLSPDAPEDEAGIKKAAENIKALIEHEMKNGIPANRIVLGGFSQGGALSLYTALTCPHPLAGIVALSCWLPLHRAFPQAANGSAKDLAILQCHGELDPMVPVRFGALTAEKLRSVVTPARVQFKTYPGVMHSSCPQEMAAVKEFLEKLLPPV
LYPLA1 counter – blocks human lysophospholipase 1, a PME1 counter-screen; inhibition, % at 5.9 µM; actives 0.16% (n = 320,000); recombinant LYPLA1, FP-Rh probe fluorescence polarization; O75608; AID 2174;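 active means inhibition above the mean of all tested compounds plus 3 SD, set per campaign, cut at about 14% in these data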;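 further: inhibitors block serine hydrolase probe labeling of LYPLA1 so polarization falls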
PAD4 inh – blocks human protein arginine deiminase 4; inhibition, % at 6.36 µM; Q9UM07; AID 485272; actives 0.41% (n = 330,000); recombinant PAD4, RCA probe fluorescence polarization;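 active means percent inhibition above a cutoff equal to the mean of all tested compounds plus 3 SD, cut at about 15% in these data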
PME-1 primary – PME-1 (human) inhibition; Q9Y570; recombinant PME-1, FP-Rh probe fluorescence polarization; inhibition, % at 5.9 µM; actives 0.53% (n = 320,000);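 active means inhibition above the campaign mean of all compounds plus 3 SD, cut at about 26% in these data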;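 further: competitive labeling of PME-1 active site by serine hydrolase directed probe; inhibitors block probe labeling so polarization falls and inhibition rises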
GSTO1 inh – GSTO1 inhibition, counter-screen for RBBP9 inhibitors | P78417 | recombinant GSTO1, activity-based probe fluorescence polarization | inhibition, % at 5.96 µM | actives 1.1% (n = 300,000) | AID 1974;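 active means inhibition above the campaign mean inhibition plus 3 SD, cut at about 35% in these data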
Target sequence (P78417 whole entry, looked up): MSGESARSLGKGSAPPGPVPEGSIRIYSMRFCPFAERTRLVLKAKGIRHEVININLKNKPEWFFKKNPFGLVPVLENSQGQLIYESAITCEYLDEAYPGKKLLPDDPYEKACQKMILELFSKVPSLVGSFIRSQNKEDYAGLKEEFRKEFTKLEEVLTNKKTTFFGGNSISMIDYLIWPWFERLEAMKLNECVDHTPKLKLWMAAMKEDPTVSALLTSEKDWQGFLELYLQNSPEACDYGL
Fam108b inh conf – Fam108b (mouse) hydrolase inhibition, confirmation assay | shares compounds with Fam108B counter | recombinant Fam108b, FP-Rh probe fluorescence polarization | inhibition, % at 9.51 µM | actives 44% (n = 930) | AID 1978;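 active means inhibition above a limit from the primary screen, the mean over all compounds plus 3 SD, cut at about 19% in these data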;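 further: inhibitors free the probe so polarization falls as inhibition rises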
Fam108b inh – mouse ABHD17B inhibition; shares compounds with Fam108B counter; recombinant Fam108b, gel-based ABPP, fluorophosphonate probe; inhibition, % at 20 µM; actives 44% (n = 260); AID 588649; in the data active means inhibition above about 40%
Large screens that a line does not name were inactive (follow-up assays come after a bar, where shown). Most compounds without a hit are left out; they make up all but 1.8% or so of the library.

Cc1ccccc1CN(C)C(=O)COC(=O)c1ccc2[nH]c(C)c(C)c2c1	none (no result: Fam108B counter, LYPLA2 inh, LYPLA1 counter, PME-1 primary, GSTO1 inh)
O=[N+]([O-])c1cc(Br)c(O)c(C=NNc2nnnn2-c2cccc3ccccc23)c1	none (no result: Fam108B counter, LYPLA2 inh, LYPLA1 counter, PAD4 inh, PME-1 primary, GSTO1 inh) | Fam108b inh inactive
CC(=O)Nc1ccc(Sc2ccccc2C(=O)O)cc1	none
O=C(O)CC(C(=O)O)N1C(=O)/C(=C/c2ccc(-c3nc4ccccc4s3)o2)SC1=S (stereo unspecified)	Fam108B counter 32.4 | Fam108b inh conf inactive
COC1=CC(=O)C(O)=C(CCCCCCCC=CCCCCCCCC2=C(O)C(=O)C=C(OC)C2=O)C1=O	none (no result: Fam108B counter, LYPLA2 inh, LYPLA1 counter, PAD4 inh, PME-1 primary, GSTO1 inh) | Fam108b inh inactive
Cc1ccc(C)n1-c1cccc(C(=O)O)c1	Fam108B counter 34.6, GSTO1 inh 53.2 | Fam108b inh conf 43.3 | Fam108b inh inactive
Cc1ccc(S(=O)(=O)Nc2cccc3c2O[C@H](CN(C)C(=O)Nc2ccc(C(F)(F)F)cc2)[C@@H](C)CN([C@H](C)CO)C3=O)cc1	none (no result: Fam108B counter, LYPLA2 inh, LYPLA1 counter, PME-1 primary, GSTO1 inh)
Cc1ccc(/C=N\NC(=O)C2COc3cc4ccccc4cc3O2)o1 (stereo unspecified)	none
Cc1ccc(N)cc1O	none (no result: Fam108B counter, GSTO1 inh)
CCOc1ccccc1N1C(=O)CC(Nc2ccc(N3CCOCC3)cc2)C1=O (stereo unspecified)	PAD4 inh 19
CCOCCCn1c(SC(C)C(=O)NCC2CCCO2)nc2sc(C)c(C)c2c1=O (stereo unspecified)	none (no result: Fam108B counter, GSTO1 inh)
COc1ccc(NC(=O)c2ccc(N3CCCC3=O)cc2)cc1Cl	none (no result: Fam108B counter, LYPLA2 inh, LYPLA1 counter, PME-1 primary, GSTO1 inh)
Nc1ccc2nc(-c3cccc(-c4nc5ccc(N)cc5[nH]4)c3)[nH]c2c1	Fam108B counter 25.4, PME-1 primary 51.2 | Fam108b inh conf 146.3 | Fam108b inh 90.0
COc1ccc2[nH]cc(C(=O)CN3CC(C)CC(C)C3)c2c1 (stereo unspecified)	none
COC/C=C/C1=CC2=CC(=O)C(C)(OC(=O)c3cnc4ccccc4n3)C(=O)C2=CN1c1ccc(CO)cc1 (stereo unspecified)	GSTO1 inh 36.7
CCOc1ccc(S(=O)(=O)/N=C(/Nc2ccc(C(C)=O)cc2)c2ccccc2)cc1	none (no result: Fam108B counter, LYPLA2 inh, LYPLA1 counter, PME-1 primary, GSTO1 inh)
CCOc1cc(N2CCOCC2)c(OCC)cc1NC(=O)c1nn(CC)c(=O)c2ccccc12	none (no result: Fam108B counter, GSTO1 inh)
O=C1NN(c2cccc(Br)c2)C(=O)/C1=C/c1ccc(-c2cc([N+](=O)[O-])ccc2O)o1	Fam108B counter 20 | Fam108b inh conf inactive
CN(C)S(=O)(=O)c1ccc(-c2csc(N/N=C/c3ccc(O)cc3)n2)cc1	Fam108B counter 29.2, PME-1 primary 35.4 | Fam108b inh conf inactive
COc1ccc(Cl)cc1NC(=O)C(C)N1CCN(C/C=C/c2ccccc2)CC1 (stereo unspecified)	none
COc1ccc(-n2c(C)cc(/C=C3\C(=O)NN(c4ccccc4)C3=O)c2C)cc1	none
CC(C)Oc1ccc(CNC(=O)c2cc(S(=O)(=O)N3CCOCC3)cn2C)cc1	none
O=C(N/N=C/c1c[nH]c2ccccc12)c1ccn(Cc2ccc(Cl)cc2Cl)n1	Fam108B counter 21 | Fam108b inh conf inactive
Cc1cc(/C=C(/C#N)c2nc3ccccc3[nH]2)c(C)n1-c1cccc([N+](=O)[O-])c1	Fam108B counter 25.0 | Fam108b inh conf inactive
Cn1c(=N)n(CC(=O)c2ccc(Br)cc2)c2ccccc21	PME-1 primary 32
Cc1ccc(C(=O)CSc2nnc(COc3ccccc3)o2)cc1	GSTO1 inh 37
O=C(N/N=C/c1ccc(O)cc1)c1ccncc1	none
Cc1ccc(S(=O)(=O)N2CCOCC2)cc1NC(=O)COC(=O)CNC(=O)c1ccc(C(C)(C)C)cc1	GSTO1 inh 35.4
CCN(CC)S(=O)(=O)c1ccc(Nc2ccc(-c3ccc4c(c3)OCCO4)nn2)cc1	Fam108B counter 20.4 | Fam108b inh conf inactive
Cc1ccc(S(=O)(=O)NC(C)(C)C)cc1C(=O)OC(C)C(=O)NC1CC1 (stereo unspecified)	none
COc1ccc2oc(=O)c(-c3csc(Nc4cccc(O)c4)n3)cc2c1	Fam108B counter 34.1, PME-1 primary 47.3 | Fam108b inh conf 39.4 | Fam108b inh 100.0
C#CCn1cc(/C=N/Nc2nc3ccccc3[nH]2)c2ccccc21	Fam108B counter 30.0 | Fam108b inh conf 20.6

Compound activity (PubChem BioAssay)
